Consider 10 molecules from PubChem BioAssay (NCI).

About 83,000 compounds went through this panel and 20% of them were active in at least one assay; those are over-represented in the sample as a whole.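 Plates (96-well) were seeded with cells, treated with compound at one concentration, and incubated for 48 hours before percent growth was determined.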 A number with no mark means an inactive call. Active and inactive are the calls of the source. How the source made its calls: active means growth percent below 10; inactive means the rest.

In the assay the test system is MDA-MB-468 breast. The experiment in a line: NCI-60 one-dose screen, 48 h (100 = growth as untreated, 0 = no growth, -100 = all killed). The following applies: 10 µM unless noted.

As to `Cc1nc2ccccc2c(/C=C/c2ccccc2)c1C(=O)/C=C/c1ccccc1`, the growth was 35.6%.

Consider `O=C(CN1CCOCC1)Nc1ccc2ncnc(Nc3ccc(OCc4cccc(F)c4)c(Cl)c3)c2c1`, for which the growth is -25.1% (active).

`Cc1nc2sc(C(=O)Nc3ccc(Cl)cc3)c(N)c2cc1C(O)c1ccccc1` (stereo not given): the growth is -0.107% (active).

As to `Fc1ccc(NCc2cn(-c3ccccc3)nc2-c2ccc(OCc3ccccc3)cc2)cc1Cl`, the growth was 119%.

Take `Cn1nc(C(F)(F)F)c(-c2cc(C(F)(F)F)cc(C(F)(F)F)c2)c1-c1ccc(OCc2ccc(Cl)cc2)cc1O`: the growth was -5% (active).

For `C[C@@H]1O[C@@H](O[C@@H]2C[C@H](c3ccc4c(c3O)C(=O)C3=C(C4=O)[C@@]4(O)C(=O)C[C@](C)(O)C[C@@]4(O)C=C3)O[C@H](C)[C@H]2O)C[C@H](O)[C@@H]1O`, the growth is 106%.

Turning to `O=C(NC[C@H](O)CN1CCc2ccccc2C1)c1cc(NC2COC2)ncn1`, the growth is 115%.

As to `C=C1C(=O)O[C@H]2[C@H]1CC/C(COC(=O)c1ccc(Cl)nc1)=C\CC[C@@]1(C)O[C@@H]21`, the growth is -25.1% (active).

For `COCc1cnccc1NC1CCCCCC1`, the growth is 102%.

Consider `CCOc1ccncc1[N+](=O)[O-]`, for which the growth was 104%.
